In ChEMBL document CHEMBL2218924, “A broad activity screen in support of a chemogenomic map for kinase signalling research and drug discovery” (Biochem J, 2013):

What was measured:
[1] = target: T1, Serine/threonine-protein kinase TBK1 (Homo sapiens) (UniProt Q9UHD2); details: at 10 µM
T1 sequence (whole entry): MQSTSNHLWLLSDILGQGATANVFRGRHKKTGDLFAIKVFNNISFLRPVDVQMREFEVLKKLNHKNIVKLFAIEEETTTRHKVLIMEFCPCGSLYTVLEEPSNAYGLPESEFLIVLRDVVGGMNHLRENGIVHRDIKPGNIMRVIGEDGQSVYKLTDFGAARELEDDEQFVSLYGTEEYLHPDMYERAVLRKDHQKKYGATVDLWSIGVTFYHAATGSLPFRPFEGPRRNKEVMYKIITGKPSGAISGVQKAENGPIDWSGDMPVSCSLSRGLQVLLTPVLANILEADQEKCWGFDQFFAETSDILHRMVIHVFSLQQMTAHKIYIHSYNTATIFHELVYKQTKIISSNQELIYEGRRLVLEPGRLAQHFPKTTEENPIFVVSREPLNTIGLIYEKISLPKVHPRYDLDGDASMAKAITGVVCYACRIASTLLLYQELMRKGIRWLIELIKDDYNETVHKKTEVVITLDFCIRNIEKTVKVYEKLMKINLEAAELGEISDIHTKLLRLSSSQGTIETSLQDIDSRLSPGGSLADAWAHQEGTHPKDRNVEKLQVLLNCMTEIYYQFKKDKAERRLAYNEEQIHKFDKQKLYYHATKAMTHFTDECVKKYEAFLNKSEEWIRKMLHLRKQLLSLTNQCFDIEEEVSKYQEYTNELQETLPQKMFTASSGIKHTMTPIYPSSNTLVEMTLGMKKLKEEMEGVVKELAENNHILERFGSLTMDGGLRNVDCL

[2] = target: T2, TGF-beta receptor type-1 (Homo sapiens) (UniProt P36897); details: at 1 µM
T2 sequence (whole entry): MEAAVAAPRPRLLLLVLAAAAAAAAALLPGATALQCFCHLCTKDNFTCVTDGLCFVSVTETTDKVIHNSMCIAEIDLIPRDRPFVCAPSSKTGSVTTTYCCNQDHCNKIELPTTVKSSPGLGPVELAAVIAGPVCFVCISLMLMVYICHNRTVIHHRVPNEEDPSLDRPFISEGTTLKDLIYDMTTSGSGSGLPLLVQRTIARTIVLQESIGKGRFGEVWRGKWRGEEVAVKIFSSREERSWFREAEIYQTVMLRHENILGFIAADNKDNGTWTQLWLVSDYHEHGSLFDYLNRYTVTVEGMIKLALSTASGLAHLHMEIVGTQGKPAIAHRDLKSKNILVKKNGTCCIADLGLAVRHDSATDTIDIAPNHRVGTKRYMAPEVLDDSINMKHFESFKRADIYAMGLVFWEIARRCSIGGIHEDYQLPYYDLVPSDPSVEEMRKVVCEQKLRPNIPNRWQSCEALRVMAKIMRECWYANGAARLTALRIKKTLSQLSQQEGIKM

[3] = target: T2, TGF-beta receptor type-1 (Homo sapiens); details: at 10 µM
[4] = target: Insulin-like growth factor 1 receptor (Homo sapiens) (UniProt P08069); details: at 1 µM
[5] = target: Insulin-like growth factor 1 receptor (Homo sapiens) (UniProt P08069); details: at 10 µM
[6] = target: T3, Inhibitor of nuclear factor kappa-B kinase subunit alpha (Homo sapiens) (UniProt O15111); details: at 1 µM
T3 sequence (whole entry): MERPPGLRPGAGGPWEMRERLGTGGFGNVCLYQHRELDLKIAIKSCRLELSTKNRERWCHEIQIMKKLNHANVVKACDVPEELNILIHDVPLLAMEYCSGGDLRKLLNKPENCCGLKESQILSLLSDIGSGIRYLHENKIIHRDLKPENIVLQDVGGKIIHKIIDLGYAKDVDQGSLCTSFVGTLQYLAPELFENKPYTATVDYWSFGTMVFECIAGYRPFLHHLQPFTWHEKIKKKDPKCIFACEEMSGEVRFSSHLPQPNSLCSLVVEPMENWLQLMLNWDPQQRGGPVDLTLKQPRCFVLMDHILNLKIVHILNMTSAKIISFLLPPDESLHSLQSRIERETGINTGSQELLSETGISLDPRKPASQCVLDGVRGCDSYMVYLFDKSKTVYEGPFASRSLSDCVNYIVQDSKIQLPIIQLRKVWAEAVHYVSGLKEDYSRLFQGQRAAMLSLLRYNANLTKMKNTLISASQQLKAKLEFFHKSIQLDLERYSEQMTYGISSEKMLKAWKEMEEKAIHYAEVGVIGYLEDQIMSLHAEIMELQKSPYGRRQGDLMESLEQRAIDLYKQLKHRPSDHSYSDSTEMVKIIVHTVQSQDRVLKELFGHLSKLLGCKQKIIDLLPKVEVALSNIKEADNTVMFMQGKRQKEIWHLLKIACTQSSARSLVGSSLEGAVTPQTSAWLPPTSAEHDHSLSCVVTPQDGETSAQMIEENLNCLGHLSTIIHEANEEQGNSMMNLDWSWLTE

[7] = target: T3, Inhibitor of nuclear factor kappa-B kinase subunit alpha (Homo sapiens); details: at 10 µM
[8] = target: T4, Inhibitor of nuclear factor kappa-B kinase subunit beta (Homo sapiens) (UniProt O14920); details: at 1 µM
T4 sequence (whole entry): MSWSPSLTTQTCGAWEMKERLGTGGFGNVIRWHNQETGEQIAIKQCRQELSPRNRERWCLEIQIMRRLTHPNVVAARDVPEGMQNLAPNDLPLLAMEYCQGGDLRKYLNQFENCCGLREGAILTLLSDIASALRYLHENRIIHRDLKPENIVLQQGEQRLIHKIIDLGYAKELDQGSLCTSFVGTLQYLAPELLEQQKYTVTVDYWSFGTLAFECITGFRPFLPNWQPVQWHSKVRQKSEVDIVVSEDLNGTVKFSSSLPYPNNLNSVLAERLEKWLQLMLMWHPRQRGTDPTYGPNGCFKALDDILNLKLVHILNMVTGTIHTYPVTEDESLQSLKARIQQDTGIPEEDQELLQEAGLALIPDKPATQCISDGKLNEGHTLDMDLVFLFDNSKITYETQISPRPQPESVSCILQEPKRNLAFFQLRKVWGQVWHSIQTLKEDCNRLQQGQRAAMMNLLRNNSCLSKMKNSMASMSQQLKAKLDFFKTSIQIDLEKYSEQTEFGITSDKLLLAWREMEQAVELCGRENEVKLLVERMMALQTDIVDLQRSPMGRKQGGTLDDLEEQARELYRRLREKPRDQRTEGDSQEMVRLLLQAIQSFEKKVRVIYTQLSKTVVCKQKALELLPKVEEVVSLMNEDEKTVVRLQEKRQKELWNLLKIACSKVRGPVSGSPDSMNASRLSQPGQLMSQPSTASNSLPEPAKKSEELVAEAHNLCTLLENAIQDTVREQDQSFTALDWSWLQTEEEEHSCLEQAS

[9] = target: T4, Inhibitor of nuclear factor kappa-B kinase subunit beta (Homo sapiens); details: at 10 µM
[10] = target: Insulin receptor (Homo sapiens) (UniProt P06213); details: at 1 µM
Chain of Insulin receptor (Homo sapiens) (P06213 28-758 limits assumed): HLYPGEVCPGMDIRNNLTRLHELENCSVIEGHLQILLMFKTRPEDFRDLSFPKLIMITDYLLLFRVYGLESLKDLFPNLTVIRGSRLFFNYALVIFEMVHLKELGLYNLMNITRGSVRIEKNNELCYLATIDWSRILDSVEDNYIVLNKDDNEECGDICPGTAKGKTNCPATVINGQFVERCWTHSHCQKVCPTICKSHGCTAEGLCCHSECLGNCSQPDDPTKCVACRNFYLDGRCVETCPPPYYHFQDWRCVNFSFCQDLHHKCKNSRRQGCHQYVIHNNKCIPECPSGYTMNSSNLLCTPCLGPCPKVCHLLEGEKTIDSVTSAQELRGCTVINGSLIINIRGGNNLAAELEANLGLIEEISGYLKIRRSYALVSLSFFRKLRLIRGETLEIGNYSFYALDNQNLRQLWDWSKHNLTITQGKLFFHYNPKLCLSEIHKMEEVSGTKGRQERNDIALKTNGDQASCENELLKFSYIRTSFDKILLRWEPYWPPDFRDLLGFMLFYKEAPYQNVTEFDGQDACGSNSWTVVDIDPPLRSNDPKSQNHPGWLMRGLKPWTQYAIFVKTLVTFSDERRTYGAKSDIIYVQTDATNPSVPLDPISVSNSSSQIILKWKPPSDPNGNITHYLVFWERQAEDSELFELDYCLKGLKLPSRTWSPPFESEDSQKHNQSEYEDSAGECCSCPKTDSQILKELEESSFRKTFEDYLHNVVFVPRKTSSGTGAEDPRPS
Chain of Insulin receptor (Homo sapiens) (P06213 763-1382 limits assumed): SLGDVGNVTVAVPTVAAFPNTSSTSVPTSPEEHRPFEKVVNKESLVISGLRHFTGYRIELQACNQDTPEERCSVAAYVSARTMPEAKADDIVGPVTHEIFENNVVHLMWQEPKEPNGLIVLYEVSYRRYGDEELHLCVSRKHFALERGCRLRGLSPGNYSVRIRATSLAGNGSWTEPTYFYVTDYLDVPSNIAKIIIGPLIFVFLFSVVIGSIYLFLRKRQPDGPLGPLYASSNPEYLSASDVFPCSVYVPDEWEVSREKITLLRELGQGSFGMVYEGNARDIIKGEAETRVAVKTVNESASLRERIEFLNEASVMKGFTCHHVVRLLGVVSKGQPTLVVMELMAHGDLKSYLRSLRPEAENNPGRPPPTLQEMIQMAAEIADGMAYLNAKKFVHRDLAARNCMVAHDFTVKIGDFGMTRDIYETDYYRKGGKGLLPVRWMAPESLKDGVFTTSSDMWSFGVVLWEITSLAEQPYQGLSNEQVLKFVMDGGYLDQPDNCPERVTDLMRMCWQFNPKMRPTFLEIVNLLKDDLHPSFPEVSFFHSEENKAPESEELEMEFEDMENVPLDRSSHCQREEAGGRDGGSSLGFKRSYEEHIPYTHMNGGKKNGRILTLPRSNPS

Chain of Insulin-like growth factor 1 receptor (Homo sapiens) (P08069 31-736 limits assumed): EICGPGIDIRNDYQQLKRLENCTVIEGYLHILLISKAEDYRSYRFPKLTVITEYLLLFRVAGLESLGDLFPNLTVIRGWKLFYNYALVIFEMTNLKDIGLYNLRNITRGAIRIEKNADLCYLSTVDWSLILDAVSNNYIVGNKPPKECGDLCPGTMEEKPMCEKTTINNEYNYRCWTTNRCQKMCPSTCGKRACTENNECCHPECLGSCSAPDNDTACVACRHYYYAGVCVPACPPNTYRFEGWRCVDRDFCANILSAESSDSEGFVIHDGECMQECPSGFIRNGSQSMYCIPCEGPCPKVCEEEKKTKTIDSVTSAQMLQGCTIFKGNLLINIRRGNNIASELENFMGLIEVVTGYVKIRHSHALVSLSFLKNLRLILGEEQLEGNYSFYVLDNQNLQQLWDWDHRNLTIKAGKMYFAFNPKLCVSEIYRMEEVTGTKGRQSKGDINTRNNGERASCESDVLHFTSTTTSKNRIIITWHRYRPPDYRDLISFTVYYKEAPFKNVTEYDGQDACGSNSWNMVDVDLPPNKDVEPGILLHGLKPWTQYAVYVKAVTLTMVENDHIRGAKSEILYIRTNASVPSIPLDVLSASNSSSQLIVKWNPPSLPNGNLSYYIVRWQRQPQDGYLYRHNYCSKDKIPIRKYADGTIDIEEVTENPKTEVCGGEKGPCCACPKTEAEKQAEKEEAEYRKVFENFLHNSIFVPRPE
Chain of Insulin-like growth factor 1 receptor (Homo sapiens) (P08069 741-1367 limits assumed): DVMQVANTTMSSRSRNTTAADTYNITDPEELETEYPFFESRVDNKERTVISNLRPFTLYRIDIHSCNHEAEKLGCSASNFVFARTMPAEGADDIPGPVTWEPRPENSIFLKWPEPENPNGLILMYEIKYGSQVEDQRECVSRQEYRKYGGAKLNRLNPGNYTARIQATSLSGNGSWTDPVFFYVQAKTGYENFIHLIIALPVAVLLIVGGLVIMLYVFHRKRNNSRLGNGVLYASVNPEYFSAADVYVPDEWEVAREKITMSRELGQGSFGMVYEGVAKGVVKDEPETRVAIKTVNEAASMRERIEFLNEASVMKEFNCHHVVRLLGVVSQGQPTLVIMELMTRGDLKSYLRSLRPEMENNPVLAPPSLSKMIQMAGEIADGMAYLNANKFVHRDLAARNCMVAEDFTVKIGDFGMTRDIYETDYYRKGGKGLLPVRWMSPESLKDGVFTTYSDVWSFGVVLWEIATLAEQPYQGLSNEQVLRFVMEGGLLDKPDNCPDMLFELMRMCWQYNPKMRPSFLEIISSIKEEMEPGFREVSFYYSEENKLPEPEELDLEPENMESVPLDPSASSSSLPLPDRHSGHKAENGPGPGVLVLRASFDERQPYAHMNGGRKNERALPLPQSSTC

Row | SMILES | residual activity [1] | residual activity [2] | residual activity [3] | residual activity [4] | residual activity [5] | residual activity [6] | residual activity [7] | residual activity [8] | residual activity [9] | residual activity [10]
1 | Cc1cccc(-c2[nH]c(C(C)(C)C)nc2-c2ccc3c(c2)OCO3)n1 | 72% | 10% | 0% | 106% | 96% | – | – | – | – | –
2 | c1ccc2c(-c3ccncc3)c[nH]c2c1 | 51% | 87% | 88% | 88% | 79% | 97% | 69% | 105% | 73% | 110%
3 | O=C1NC(=O)/C(=C\c2ccc3nccnc3c2)S1 | 27% | 92% | 75% | 105% | 89% | 100% | 54% | 102% | 69% | 107%
4 | O=C1Nc2cc(Br)ccc2/C1=C1/Nc2ccccc2/C1=N\O | 15% | 88% | 77% | 99% | 101% | 105% | 100% | 101% | 85% | 75%
5 | O=C1Nc2ccc(Br)cc2/C1=C\c1cc2c([nH]1)CCCC2 | 65% | – | – | – | – | 102% | 115% | – | – | –
6 | COc1cc2ncnc(Nc3ccc(NC(=O)c4ccccc4)cc3)c2cc1OC | 75% | 98% | – | – | 103% | 102% | 96% | 109% | 106% | –
7 | c1ccc(-c2n[nH]cc2-c2ccnc3ccccc23)nc1 | 66% | 6% | 0% | 99% | 82% | – | – | – | – | 108%
8 | COc1ccc(CNc2nc(N(CCO)CCO)nc3c2ncn3C(C)C)cc1 | 55% | 88% | 74% | 94% | 88% | 101% | 102% | 112% | 99% | 99%
9 | Nc1cccc(-c2cc3c(Oc4cccc(O)c4)ncnc3[nH]2)c1 | 19% | 101% | 56% | 105% | 85% | 88% | 78% | – | 91% | –
10 | Oc1c2ccccc2c2c3c(cccc13)N=N2 | 11% | 88% | 74% | 92% | 49% | 57% | 21% | 78% | 43% | 81%
11 | COc1ccc(C(=O)Nc2sc3c(c2C(N)=O)CCCC3)cc1OC | 71% | 71% | 92% | 87% | 88% | – | 113% | 99% | 88% | 105%
12 | O=C1c2ccccc2-[n+]2ccc3c([nH]c4ccccc43)c21 | 53% | 81% | 78% | 86% | 92% | 108% | 108% | 113% | 97% | 84%
13 | CO[C@H]1C[C@@H]2CC[C@@H](C)[C@@](O)(O2)C(=O)C(=O)N2CCCC[C@H]2C(=O)O[C@H]([C@H](C)C[C@@H]2CC[C@@H](O)[C@H](OC)C2)CC(=O)[C@H](C)/C=C(\C)[C@@H](O)[C@@H](OC)C(=O)[C@H](C)C[C@H](C)/C=C/C=C/C=C/1C | 55% | 82% | 78% | 96% | 74% | 121% | 148% | 104% | 124% | 107%
14 | CCOc1cc2ncnc(Nc3cccc(Br)c3)c2cc1OCC | 33% | 89% | 81% | 104% | 100% | 108% | 108% | 97% | 82% | 104%
15 | CC(=O)c1ccc(N2CCOCC2)cc1O | 70% | 83% | 90% | – | – | – | – | 104% | 102% | –
16 | CCN(CC)C(=O)c1ccc(Nc2nc(OCC3CCCCC3)c3nc[nH]c3n2)cc1 | 2% | 82% | 50% | 70% | 16% | – | – | 94% | 69% | 95%
17 | Ic1cccc(CSc2nnc(-c3ccncc3)o2)c1 | 6% | 82% | 79% | 79% | 95% | 80% | 72% | 87% | 79% | 93%
18 | CC(=O)O/N=C1\C(=C2\C(=O)Nc3cc(Br)ccc32)Nc2ccccc21 | 14% | 91% | 74% | 102% | 100% | 111% | 108% | 101% | 93% | 118%
19 | Cc1nc2cc3nc(-c4cccs4)cnc3cc2n1C | 87% | 98% | 118% | 115% | 106% | 125% | 106% | 106% | 106% | 117%
